# PubChem BioAssay (EPA / NIEHS)
# Where “and” joins values, the source holds several entries; their conditions need not be identical. Identical values can stand only once. Some structures have more than one record in an assay (separate samples or runs), and their calls can disagree. Calls of active or inactive are those of the source. The calls were made as follows: active = hit-call score of the fitted dose curve at least 0.9, where 1 is the maximum; inactive = score below 0.9.
# System: not listed separately
# Assay: ATG_TGFb_CIS: Attagene CIS-FACTORIAL HepG2 Assay for human Transforming Growth Factor (TGF) (AID 2282967)
# Settings: HepG2 Attagene CIS TGFb reporter, mRNA transcription; actives raise or lower the signal
# Outline: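 Multiplexed cis-reporter HepG2 system, 24 h treatment; mRNA induction read by fluorescence after RT-PCR and CE; DMSO negative control, bidirectional curve fitting.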
row,SMILES,outcome
1,CCC(C)c1ccc(O)cc1 (stereo not drawn),inactive
2,Nc1ccc(Oc2ccc(N)cc2)cc1,inactive
3,C[N+](C)(C)CC1CO1 (stereo not drawn),inactive
4,CCN(CC)N=O,inactive

# System: not listed separately
# Assay: ATG_VDRE_CIS: Attagene CIS-FACTORIAL HepG2 Assay for human Vitamin D Receptor Element (VDRE) (AID 2282968)
# Settings: HepG2 VDRE cis-reporter transcription, actives raise or lower the signal
# Outline: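 Transient MRTU transfection of HepG2, 24 h compound exposure. Readout: reporter transcripts via RT-PCR and capillary electrophoresis, fluorescence. Bidirectional fit vs DMSO.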
SMILES,outcome,AC50
CO[C@@H]1[C@H](OC(=O)NC(=O)CCl)CC[C@]2(CO2)[C@H]1[C@@]1(C)O[C@@H]1CC=C(C)C,inactive,
O=C(O)C1C2CCC(O2)C1C(=O)O (stereo not drawn),,100 µM (active)
Oc1ccccc1Cl,inactive,
C=CCc1ccc2c(c1)OCO2,inactive,
C1=Cc2cccc3cccc1c23,inactive,
Brc1ccc(Oc2ccccc2)cc1,inactive,
CC(C)(C)OOC(=O)c1ccccc1,inactive,
CC(O)CCO (stereo not drawn),inactive,
CC(C)(OOC(C)(C)c1ccccc1)c1ccccc1,,26.2 µM (active)
CCN(CC)N=O,inactive,

# Biological target: X-box-binding protein 1 (Homo sapiens) (UniProt P17861)
# Assay: ATG_Xbp1_CIS: Attagene CIS-FACTORIAL HepG2 Assay for human X-box Binding Protein 1 (XBP1) (AID 2282972)
# Settings: HepG2 XBP1 cis-element reporter, Attagene multiplex; actives raise or lower the signal
# Outline: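 Multiplexed cis-reporter readout in transfected HepG2 liver cells. Exposure lasted 24 hours. Activity in either direction was fitted against DMSO as negative control and baseline.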
# Chain of X-box-binding protein 1 (Homo sapiens) (P17861 whole entry, looked up): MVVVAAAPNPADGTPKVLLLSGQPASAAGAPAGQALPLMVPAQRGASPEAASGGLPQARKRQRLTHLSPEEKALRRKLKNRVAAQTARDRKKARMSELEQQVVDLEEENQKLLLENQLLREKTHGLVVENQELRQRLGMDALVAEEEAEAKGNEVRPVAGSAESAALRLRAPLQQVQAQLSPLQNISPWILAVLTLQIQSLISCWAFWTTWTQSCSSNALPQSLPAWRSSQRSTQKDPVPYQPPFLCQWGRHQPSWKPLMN
SMILES,outcome,AC50
CCCCCCCCOC(=O)c1ccc(C(=O)OCCCCCCCC)c(C(=O)OCCCCCCCC)c1,inactive,
CO[C@@H]1[C@H](OC(=O)NC(=O)CCl)CC[C@]2(CO2)[C@H]1[C@@]1(C)O[C@@H]1CC=C(C)C,,30.9 µM (active)
CC(C)COC(=O)c1ccccc1C(=O)OCC(C)C,,65.8 µM (active)
O=C(O)C1C2CCC(O2)C1C(=O)O (stereo not drawn),,100 µM (active)
CCCCCCCCCCCCCN1CC(C)OC(C)C1 (stereo not drawn),inactive,
Oc1ccccc1Cl,inactive,
N#CC(Br)Br,inactive,
ClCCOCCCl,inactive,
C=CCc1ccc2c(c1)OCO2,inactive,
CCCCOC(=O)c1ccccc1C(=O)OCc1ccccc1,inactive,
O=C(Nc1ccccc1)c1ccccc1I,inactive,
ClC1=C(Cl)C2(Cl)C3C(Cl)C=CC3C1(Cl)C2(Cl)Cl (stereo not drawn),inactive,
C1=Cc2cccc3cccc1c23,inactive,
C[C@]12C=CC3=C4CCC(=O)C=C4CC[C@H]3[C@@H]1CC[C@@H]2O,inactive,134 µM (active) and 10.7 µM (active)
CN(C)[C@@H]1C(=O)C(C(N)=O)=C(O)[C@@]2(O)C(=O)C3=C(O)c4c(O)cccc4[C@@](C)(O)[C@H]3C[C@@H]12,inactive,
[As]#[In],inactive,
Cc1ccc(N)cc1,inactive,
CCN(CC)CCO,inactive,
Brc1ccc(Oc2ccccc2)cc1,inactive,
CC(C)(C)OOC(=O)c1ccccc1,,150 µM (active)
COP(=S)(OC)SCN1C(=O)c2ccccc2C1=O,inactive,
CC(O)CCO (stereo not drawn),inactive,
CC(C)(OOC(C)(C)c1ccccc1)c1ccccc1,,62.5 µM (active)
Cn1cc(-c2ccccc2)c(=O)c(-c2cccc(C(F)(F)F)c2)c1,inactive,
CCC(C)c1ccc(O)cc1 (stereo not drawn),,51.8 µM (active)
Nc1ccc(Oc2ccc(N)cc2)cc1,inactive,
C[N+](C)(C)CC1CO1 (stereo not drawn),inactive,
CCN(CC)N=O,inactive,
